Bioassay records: PubChem, several laboratories
In the library only some 3.1% were active in any assay of this set; here they are far more common.
LEDGF integ inh: blocks HIV-1 LEDGF/p75-dependent DNA integration. TR-FRET IN-LEDGF/p75 DNA integration, Eu/Cy5. inhibition, % at 3.7 µM. actives 0.64% (n = 370,000);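 active = inhibition above the screen-wide mean plus 3 SD, cut at about 13% in these data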;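 also: signal is the Cy5 over europium emission ratio at 671 and 618 nm; 0% = plate median of compound wells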
Neddyl block: blocks human cullin neddylation | actives 0.58% (n = 360,000) | AID 651699 | P61081+Q13564 | TR-FRET cullin neddylation, biochemical | calls only at 25 µM; in the data active = inhibition above about 36%
Rin1-Abl PPI inh: inhibitors of human Rin1-Abl protein interaction; TR-FRET Rin1/Abl binding, biochemical; P00519+Q13671; actives 0.4% (n = 360,000); inhibition, % at 7.35 µM; in the data active = inhibition above about 5%, passing the limit was not always enough
Target sequence (P00519 whole entry, looked up): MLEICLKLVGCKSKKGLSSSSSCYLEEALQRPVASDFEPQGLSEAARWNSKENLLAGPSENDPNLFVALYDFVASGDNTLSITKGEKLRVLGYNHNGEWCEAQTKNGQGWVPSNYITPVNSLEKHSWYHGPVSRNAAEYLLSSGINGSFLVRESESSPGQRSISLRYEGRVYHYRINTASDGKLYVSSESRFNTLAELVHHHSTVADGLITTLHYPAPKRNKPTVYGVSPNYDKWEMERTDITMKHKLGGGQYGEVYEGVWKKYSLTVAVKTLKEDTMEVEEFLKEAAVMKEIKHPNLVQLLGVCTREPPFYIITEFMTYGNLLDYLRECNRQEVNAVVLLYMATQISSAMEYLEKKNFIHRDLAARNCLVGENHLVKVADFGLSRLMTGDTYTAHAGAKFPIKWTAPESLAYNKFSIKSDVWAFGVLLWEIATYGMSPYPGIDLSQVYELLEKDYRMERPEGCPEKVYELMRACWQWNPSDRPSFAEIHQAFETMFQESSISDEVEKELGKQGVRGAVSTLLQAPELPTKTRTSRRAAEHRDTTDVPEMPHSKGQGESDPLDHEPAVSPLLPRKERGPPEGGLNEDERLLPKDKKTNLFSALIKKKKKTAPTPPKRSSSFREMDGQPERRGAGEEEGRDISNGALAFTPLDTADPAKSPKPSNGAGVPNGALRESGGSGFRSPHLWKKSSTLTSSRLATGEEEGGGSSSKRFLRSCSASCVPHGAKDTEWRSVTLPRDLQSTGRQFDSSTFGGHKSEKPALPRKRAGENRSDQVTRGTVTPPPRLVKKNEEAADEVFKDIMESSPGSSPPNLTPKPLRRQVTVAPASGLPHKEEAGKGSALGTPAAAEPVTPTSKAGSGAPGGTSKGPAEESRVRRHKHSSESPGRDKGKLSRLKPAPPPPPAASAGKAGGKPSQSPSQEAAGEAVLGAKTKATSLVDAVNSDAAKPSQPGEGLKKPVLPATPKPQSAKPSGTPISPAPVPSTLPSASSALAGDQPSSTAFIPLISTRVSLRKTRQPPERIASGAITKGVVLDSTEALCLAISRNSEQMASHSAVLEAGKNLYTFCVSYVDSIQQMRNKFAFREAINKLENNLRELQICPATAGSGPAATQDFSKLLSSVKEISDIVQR
Target sequence (Q13671 whole entry, looked up): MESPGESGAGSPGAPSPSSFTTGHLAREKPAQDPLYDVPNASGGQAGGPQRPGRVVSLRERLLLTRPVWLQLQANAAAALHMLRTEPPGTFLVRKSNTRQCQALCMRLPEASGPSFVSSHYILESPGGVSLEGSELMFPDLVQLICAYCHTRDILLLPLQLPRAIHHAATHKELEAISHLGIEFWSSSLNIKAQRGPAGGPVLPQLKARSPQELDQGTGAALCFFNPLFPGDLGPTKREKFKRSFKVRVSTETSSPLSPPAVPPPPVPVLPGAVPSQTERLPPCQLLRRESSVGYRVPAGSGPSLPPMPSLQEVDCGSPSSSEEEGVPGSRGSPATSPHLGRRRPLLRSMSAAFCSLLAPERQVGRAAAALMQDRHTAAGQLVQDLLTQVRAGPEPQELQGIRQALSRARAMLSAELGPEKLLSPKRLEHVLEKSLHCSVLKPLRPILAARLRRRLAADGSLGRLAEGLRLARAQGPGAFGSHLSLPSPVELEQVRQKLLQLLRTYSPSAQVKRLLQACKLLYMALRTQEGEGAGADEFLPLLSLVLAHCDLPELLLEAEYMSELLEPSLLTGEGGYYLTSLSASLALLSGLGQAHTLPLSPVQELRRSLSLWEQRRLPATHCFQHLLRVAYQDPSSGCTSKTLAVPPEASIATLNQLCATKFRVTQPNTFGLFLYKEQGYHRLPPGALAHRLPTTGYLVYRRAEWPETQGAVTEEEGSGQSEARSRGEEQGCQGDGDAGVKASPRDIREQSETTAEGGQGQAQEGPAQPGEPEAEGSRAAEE
MBD2 DNA inh: MBD2-methylated oligo binding inhibition; Q9UBB5; TR-FRET, MBD2 binding to methylated oligonucleotide; inhibition, % at 4.4 µM; actives 0.31% (n = 370,000); in the data active = inhibition above about 13%
UHRF1 binding: UHRF1 methyl-DNA binding inhibition; UHRF1 binding to methylated oligo, TR-FRET; inhibition, % at 4.4 µM; actives 0.75% (n = 370,000); AID 687016; in the data active = inhibition above about 21%;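 also: UHRF1 SRA domain binding a hemimethylated CpG hairpin DNA probe; 0% = median of test compound wells and 100% = reference inhibitor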
proKLK7 act: proKLK7 (human) activation, primary screen; P49862; purified proKLK7, EDANS-DABCYL substrate fluorescence; 100% is mature enzyme control, 0% vehicle; activation, % at 7 µM; actives 0.9% (n = 370,000); AID 652039;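 active = activation above the mean of all tested compounds plus 3 SD, computed per campaign excluding outliers beyond control limits, cut at about 13% in these data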
Active calls of the source: *; i = inactive; x = not tested or not shown; + = active, no number.

SMILES	LEDGF integ inh	Neddyl block	Rin1-Abl PPI inh	MBD2 DNA inh	UHRF1 binding	proKLK7 act
Cc1cc(C[n+]2ccccc2)c2nsnc2c1	-2	+	-4	2	-1	0
CCCCN(C)C(=O)c1cc2cc3ccc(OC)cc3nc2s1	-4	+	-7	-1	-3	1
CCCCCCn1c(=O)n2n(c1=O)C[C@]1(OC(=O)NC3CC3)CN(S(=O)(=O)c3ccc(C)cc3)C[C@]1(O)C2	-1	i	0	2	13	0
OC[C@@H]1CN(Cc2ccc(-c3ccccc3)cc2)C[C@H](n2cnc3c(Nc4ccccc4)ncnc32)O1	2	x	2	-1	1	-1
Fc1cccc(Cc2c(C3CCCCC3)nc3c4ccccc4ccn23)c1	-5	i	x	11	25*	2
CCCN(CCC)Cc1cc(=O)oc2cc3c(cc12)CCC3	-1	i	-3	-6	31*	0
O=C(O)C1CC(c2ccc(F)cc2)=NO1 (stereo not drawn)	4	i	2	5	27*	0
CN=c1scc(C)n1/N=C/c1cc(Br)c(O)c(OC)c1	-6	i	-6	2	-2	2
CCCCn1c(NC(=O)c2ccco2)c(S(=O)(=O)c2ccc(C)cc2)c2nc3ccccc3nc21	10	x	2	-13	-5	-2
O=S(=O)(N1CCCCC1)n1c(Cc2ccccc2)nc2ccccc21	0	i	-1	5	35*	1
O=C(CCNS(=O)(=O)c1ccccc1F)OCc1ccccc1Cl	1	i	2	-1	2	0
O=C1NC(=S)S/C1=C\c1cc2ccccc2nc1N1CCCCC1	2	i	2	4	78*	1
COc1ccc(-c2ccc3c(N)c(C(=O)NC(C)C)sc3n2)cc1OC	4	+	-2	2	13	2
CCOC(=O)C1CCCN(C(=O)c2cc3cc(OC)c(OC)cc3[nH]2)C1 (stereo not drawn)	-3	+	-1	1	3	3
CC(=O)OCC[C@H](NS(=O)(=O)OCC(Cl)(Cl)Cl)c1ccccc1	3	i	1	-1	-4	0
CCOCCCn1c(=S)[nH]c2cc(C(=O)NCCCN(CC)CC)ccc2c1=O	2	i	-3	-3	1	0
C=CCc1c(C)c(C#N)c2nc3ccccc3n2c1NCCN(C)C	-2	+	-7	-3	0	6
COc1cccc(-c2oc3c(c2C(=O)OCCN2CCCCC2)C(O)CCC3)c1 (stereo not drawn)	4	i	x	-3	9	0
CCOc1ccc2oc(C(=O)OCC(=O)N3CCCC(C)C3)c(C)c2c1 (stereo not drawn)	-5	+	-2	4	-1	-2
C/C(=N\NC(=O)CN1CCCCC1)c1cccc([N+](=O)[O-])c1	-2	i	-1	0	25*	0
CCN(CC)CCCNC(=O)c1cn(C)c2ccc(S(=O)(=O)N(C)C)cc2c1=O	6	i	-2	8	27*	0
O=CNCC(=O)NC1CCCCCC1	3	i	0	-3	24*	0
Cc1cccc(N2CCN(C(=O)c3cccc(N4CCCC4=O)c3)C(C)C2)c1 (stereo not drawn)	-2	i	1	-2	-2	0
c1ccc(-c2nc(N3CCCC3)nc3ccccc23)cc1	-2	i	2	-1	2	-4
O=C(c1cccc(S(=O)(=O)N2CCOCC2)c1)N1CCCC1	-4	i	1	-1	-1	0
COc1ccc(S[C@]2(C(=O)N3CCN(c4ncccn4)CC3)CC(=O)N(c3ccc(Cl)cc3)[C@@H]2c2ccc(OC)cc2)cc1	-1	x	x	1	-1	0
O=C(Nc1cccc(S(=O)(=O)N2CCOCC2)c1)c1ccc2ccccc2n1	-5	i	0	1	22*	0
